D1 antagonist: Antagonist of Human D 1 Dopamine Receptor: qHTS. D(1A) dopamine receptor (Homo sapiens), P21728. HEK293 TREx D1 cells, calcium flux, dopamine EC80; stronger effect = lower value. activity change, negative = inhibition, % at 10 µM. actives 3.2% (n = 360,000). AID 504652, 2011; in the data active = activity change below about -30%
Target sequence (P21728 whole entry, looked up): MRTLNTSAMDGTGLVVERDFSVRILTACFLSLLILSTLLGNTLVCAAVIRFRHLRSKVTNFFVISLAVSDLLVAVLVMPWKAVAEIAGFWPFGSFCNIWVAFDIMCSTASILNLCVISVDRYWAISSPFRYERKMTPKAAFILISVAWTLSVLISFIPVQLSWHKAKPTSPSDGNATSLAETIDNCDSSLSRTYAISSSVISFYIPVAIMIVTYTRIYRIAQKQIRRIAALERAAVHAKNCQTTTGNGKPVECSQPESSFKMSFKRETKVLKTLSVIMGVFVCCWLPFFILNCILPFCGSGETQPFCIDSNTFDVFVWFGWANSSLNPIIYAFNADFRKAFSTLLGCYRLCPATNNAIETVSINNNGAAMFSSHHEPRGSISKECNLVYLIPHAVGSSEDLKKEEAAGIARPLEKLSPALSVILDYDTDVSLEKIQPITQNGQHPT
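Tetracycline-induced HEK293 Trex D1 cells, force-coupled to calcium, dye-loaded; compounds added and read 180 s, then EC80 dopamine added and calcium flux tracked kinetically another 180 s.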
TRHR ag: qHTS for Small Molecule Agonists and Allosteric Enhancers of Human TRH Receptor: Primary Screen for Agonists; AID 493084, 2011; actives 0.18% (n = 360,000); Thyrotropin-releasing hormone receptor (Homo sapiens), P34981; TRHR cells, calcium flux fluo-8, FDSS agonist mode; activation, % at 2 µM
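TRHR-expressing cells, plated overnight in medium with 10% serum, were loaded with fluo-8 calcium dye at room temperature. After a 10 s baseline, library compound was pin-added and calcium release was recorded kinetically (ex 480/em 530) as agonist response.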
D1 PAM: Potentiators of Human D1 Dopamine Receptor: qHTS; D(1A) dopamine receptor (Homo sapiens), P21728; HEK293 TREx D1 cells, calcium flux, dopamine EC20 potentiation; potentiation, % at 10 µM; actives 0.036% (n = 360,000); AID 504651, 2011; in the data active = potentiation above about 30%
TRHR PAM: qHTS for Small Molecule Agonists and Allosteric Enhancers of Human TRH Receptor: Primary Screen for Enhancers | enhancement, % at 2 µM | TRHR cells, fluo-8 calcium fluorescence, EC20 TRH enhancement | actives 0.66% (n = 360,000) | AID 493056, 2011; in the data active = enhancement above about 30%
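Enhancer read-out: after compound pinning and an initial kinetic agonist-mode read, an EC20 of TRH (10 nM final) was injected and fluo-8 calcium signal (Ex 480/Em 530) followed at 1 s/cycle for 100 cycles in TRHR-expressing cells.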
D1 agonist: Allosteric Agonists of the Human D1 Dopamine Receptor: qHTS; D(1A) dopamine receptor (Homo sapiens), P21728; HEK293 T-REx D1 cells, calcium flux, agonist mode; activation, % at 2 µM; actives 1% (n = 360,000); AID 504660, 2011
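Tetracycline-induced HEK293 TREx D1 cells, force-coupled to calcium signalling, were dye-loaded with a no-wash calcium kit. Compound was pin-added after a 10 s baseline. Fluorescence was read kinetically at 1 cycle/s for 180 s, with calcium rises flagged as agonism.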
Numbers stand for hits. This is a sample that favours compounds with a hit; in the whole collection about 4.7% have one here. Rule as the data show it, unless noted: active = activation above about 30%; inactive = the rest.

What do the screens show for `CC(C)(C)c1ccc(C(=O)NC2(C(F)(F)F)C(=O)Nc3c2c(=O)[nH]c(=O)n3-c2ccccc2)cc1` (centres undefined)?
D1 antagonist: inactive; TRHR ag: inactive; D1 PAM: inactive; TRHR PAM: inactive; D1 agonist: inactive

Results for Cc1ccc(CN2C(=O)c3oc4ccc(C)cc4c(=O)c3C2c2ccc(O)cc2)cc1 (centres undefined) ?
D1 antagonist: inactive; TRHR ag: inactive; D1 PAM: inactive; TRHR PAM: inactive; D1 agonist: inactive

How did CCCCOP(=O)(OCCCC)C(O)c1ccc(N(C)C)cc1 (centres undefined) do in these assays?
D1 antagonist: -37.2; TRHR ag: inactive; D1 PAM: inactive; TRHR PAM: inactive; D1 agonist: inactive

Results for O=C(c1ccc(OC2CCN(CCc3ccccc3)CC2)cc1)N1CCC[C@H]1CO ?
D1 antagonist: -78.5; TRHR ag: inactive; D1 PAM: inactive; TRHR PAM: inactive; D1 agonist: inactive

What do the screens show for `COc1cc(OC)cc(C(=O)N/N=C2/SCC(=O)N2Cc2ccco2)c1`?
D1 antagonist: inactive; TRHR ag: inactive; D1 PAM: inactive; TRHR PAM: inactive; D1 agonist: inactive

What do the screens show for `COc1ccc(CNC(=O)C2CCN(C(=O)N3CC(C)Oc4ccc(C)cc43)CC2)cc1` (centres undefined)?
D1 antagonist: inactive; TRHR ag: inactive; D1 PAM: inactive; TRHR PAM: inactive; D1 agonist: inactive

Results for CCOc1cc(C(=O)NCc2nc(-c3cccc(C)c3)no2)cc(OCC)c1OCC ?
D1 antagonist: -30.7; TRHR ag: inactive; D1 PAM: inactive; TRHR PAM: inactive; D1 agonist: inactive

What do the screens show for `CCC(C)[C@H](NC(=O)Nc1cccc(Cl)c1)C(=O)O` (some centres undefined)?
D1 antagonist: inactive; TRHR ag: inactive; D1 PAM: inactive; TRHR PAM: inactive; D1 agonist: 31

How did N#Cc1cccc(C(=O)OCC(=O)NC(=O)NC2CCCCC2)c1 do in these assays?
D1 antagonist: inactive; TRHR ag: inactive; D1 PAM: inactive; TRHR PAM: inactive; D1 agonist: inactive

Results for CCC(C)(C)c1ccc(OCCCC[n+]2ccccc2)c(C(C)(C)CC)c1 ?
D1 antagonist: inactive; TRHR ag: inactive; D1 PAM: inactive; TRHR PAM: inactive; D1 agonist: 166

What do the screens show for `CC(=O)c1ccc(N2CCN(C(=S)Nc3cccc(Cl)c3)CC2)cc1`?
D1 antagonist: -37; TRHR ag: inactive; D1 PAM: inactive; TRHR PAM: inactive; D1 agonist: inactive

What do the screens show for `Cc1ccc2c(=O)c(C(=O)c3cccc(Cl)c3)cn(CC(=O)NC3CCCCC3)c2n1`?
D1 antagonist: inactive; TRHR ag: inactive; D1 PAM: inactive; TRHR PAM: inactive; D1 agonist: inactive

How did Cn1c(/C=C(\C#N)C(N)=S)ccc1-c1ccc(Br)cc1 do in these assays?
D1 antagonist: -37; TRHR ag: inactive; D1 PAM: inactive; TRHR PAM: inactive; D1 agonist: inactive

What do the screens show for `CCOc1ccccc1N(CC)C(=O)c1cc2c(=O)n(CC)c3ccccc3c2s1`?
D1 antagonist: inactive; TRHR ag: inactive; D1 PAM: inactive; TRHR PAM: 50; D1 agonist: inactive

What do the screens show for `CC(=O)c1cccc(NC(=O)CSc2nc(=O)n(Cc3ccco3)c3c2CCC3)c1`?
TRHR ag: inactive; D1 PAM: inactive; TRHR PAM: inactive; D1 agonist: inactive

Results for CCSC1=NCCN1S(=O)(=O)c1ccc2ccccc2c1 ?
D1 antagonist: -30.5; TRHR ag: inactive; D1 PAM: inactive; TRHR PAM: inactive; D1 agonist: inactive

What do the screens show for `COc1cccc(NC(=O)CCc2ccccc2)c1`?
D1 antagonist: -43.6; TRHR ag: inactive; D1 PAM: inactive; TRHR PAM: inactive; D1 agonist: inactive

Results for c1ccc(Cn2c(NCc3ccco3)nc3ccccc32)cc1 ?
D1 antagonist: -36; TRHR ag: inactive; D1 PAM: inactive; TRHR PAM: inactive; D1 agonist: inactive

Results for COc1ccccc1-n1c(/C=C/c2c(C)n(C)c3ccccc23)nc2ccccc2c1=O ?
D1 antagonist: inactive; TRHR ag: inactive; D1 PAM: inactive; TRHR PAM: inactive; D1 agonist: inactive

How did O=C(O)c1ccccc1C(=O)N1CCN(c2cccc(Cl)c2)CC1 do in these assays?
D1 antagonist: -44; TRHR ag: inactive; D1 PAM: inactive; TRHR PAM: inactive; D1 agonist: inactive

What do the screens show for `COc1cc(Cl)cc2c1Sc1ccccc1/C2=C/CCN(C)C`?
D1 antagonist: -62; TRHR ag: inactive; D1 PAM: inactive; TRHR PAM: inactive; D1 agonist: inactive

How did C/C=C/C(=O)OCC(=O)Nc1ccc(SC(F)F)cc1 do in these assays?
D1 antagonist: -33; TRHR ag: inactive; D1 PAM: inactive; TRHR PAM: inactive; D1 agonist: inactive

What do the screens show for `COc1ccc2c(c1)sc1ncc(C(=O)NCc3ccccc3F)c(=O)n12`?
D1 antagonist: inactive; TRHR ag: inactive; D1 PAM: inactive; TRHR PAM: inactive; D1 agonist: inactive

Results for O=C(Nc1ccccc1F)c1nc(S(=O)(=O)Cc2ccccc2F)ncc1Cl ?
D1 antagonist: -45; TRHR ag: inactive; D1 PAM: inactive; TRHR PAM: inactive; D1 agonist: inactive

Results for CCOC(=O)N1CCN(c2cc(C)c(C(C)=O)cc2F)CC1 ?
D1 antagonist: -42; TRHR ag: inactive; D1 PAM: inactive; TRHR PAM: inactive; D1 agonist: inactive

Results for COc1ccc(C(=O)C2CCCN(Cc3cn[nH]c3-c3ccccc3)C2)cc1OC (centres undefined) ?
D1 antagonist: -31; TRHR ag: inactive; D1 PAM: inactive; TRHR PAM: inactive; D1 agonist: inactive

How did Oc1ccc2c(c1)C1CCCC1(N1CCOCC1)O2 (centres undefined) do in these assays?
D1 antagonist: inactive; TRHR ag: inactive; D1 PAM: inactive; TRHR PAM: inactive; D1 agonist: inactive

How did CCc1ccccc1NC(=O)CSc1nc2c(oc3ccccc32)c(=O)n1-c1ccccc1F do in these assays?
D1 antagonist: inactive; TRHR ag: inactive; D1 PAM: inactive; TRHR PAM: inactive; D1 agonist: inactive

How did Cc1cc(-c2nc3ncccc3o2)ccc1NC(=O)c1ccc(Cl)cc1 do in these assays?
D1 antagonist: inactive; TRHR ag: inactive; D1 PAM: inactive; TRHR PAM: inactive; D1 agonist: inactive

Results for Cc1ccc(NCc2nnc(SCC(N)=O)o2)c(C)c1 ?
D1 antagonist: inactive; TRHR ag: inactive; D1 PAM: inactive; TRHR PAM: inactive; D1 agonist: inactive

Screening data as filed in PubChem BioAssay.
